Experimental findings from PubChem BioAssay (EPA / NIEHS) are described below.

Results filed as inconclusive are left out. Some structures have more than one record in an assay (separate samples or runs), and their calls can disagree. Calls of active or inactive are those of the source. How the source made its calls, unless noted: active means hit-call score of the fitted dose curve at least 0.9, where 1 is the maximum; inconclusive means response in the unintended direction; inactive means score below 0.9.

Experiment [1] deals with Bile acid receptor (Homo sapiens) (UniProt Q96RI1). The experiment can be described thus: OT_FXR_FXRSRC1_0480: Odyssey Thera (OT) 8-hour HEK293T Protein-Complementation Assay for Farnesoid X receptor/SRC-1 Co-activator (AID 2283383). In outline: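 PCA, HEK293T, 8 h compound exposure; FXR–SRC-1 binding reconstitutes split reporter; fluorescence intensity; positive-direction fit vs DMSO.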

Experiment [2] has the same target. Description: OT_FXR_FXRSRC1_1440: Odyssey Thera (OT) 24-hour HEK293T Protein-Complementation Assay for Farnesoid X receptor/SRC-1 Co-activator (AID 2283384). The procedure, abridged: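 Measures ligand-driven FXR–SRC-1 co-activator recruitment in HEK293T via fragment complementation, fluorescence intensity at 24 h. DMSO served as negative control and baseline for gain-of-signal fitting.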

The target of experiment [3] is Retinoic acid receptor RXR-alpha (Homo sapiens) (UniProt P19793). The experiment can be described thus: OT_NURR1_NURR1RXRa_0480: Odyssey Thera (OT) 8-hour HEK293T Protein Complementation Assay for Nurr1/retinoid X receptor (RXR) (AID 2283385). In outline:
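Interaction of bait and prey reconstitutes a functional reporter, whose fluorescence was measured in HEK293T cells dosed with compound for 8 hours. Signal gain relative to DMSO defined the single endpoint.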

The target is the same in experiment [4]. Description: OT_NURR1_NURR1RXRa_1440: Odyssey Thera (OT) 24-hour HEK293T Protein Complementation Assay for Nurr1/retinoid X receptor (RXR) (AID 2283386). The procedure, abridged: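 Steps: fragment-tagged Nurr1 and RXRα expressed in HEK293T; compounds added; after 24 h, complemented reporter quantified by fluorescence intensity; signal increase over DMSO fitted as the single endpoint.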

In experiment [5] the target is Peroxisome proliferator-activated receptor gamma (Homo sapiens) (UniProt P37231). Description: OT_PPARg_PPARgSRC1_0480: Odyssey Thera (OT) 8-hour Protein-Complementation Assay for Peroxisome Proliferator-activated Receptor Gamma / SRC-1 Co-activator (AID 2283387).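 Further: nuclear to cytoplasmic split Venus YFP fluorescence ratio reporting PPARg SRC-1 interaction.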 In outline: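 HEK293T transiently transfected with PPARg and SRC-1 fused to Venus YFP fragments, compounds 8 h at 37C. Fixed, Draq5-stained cells imaged; nuclear/cytoplasmic 488 nm fluorescence ratio over at least 350 cells per image; gain fitted versus DMSO.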

For experiment [6] the target is unchanged. The experiment can be described thus: OT_PPARg_PPARgSRC1_1440: Odyssey Thera (OT) 24-hour Protein-Complementation Assay for Peroxisome Proliferator-activated Receptor Gamma/ SRC-1 Co-activator (AID 2283388). The procedure, abridged: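 Transient HEK293T, YFP fragments 1-158/159-239 (mutant IFP1/IFP2) fused to PPARg/SRC-1; 24 h dosing; fix 4% formaldehyde, Draq5; Opera imaging 488/635 nm; N/C ratio, gain vs DMSO.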

Read-out in experiment [7]: Tumor necrosis factor receptor superfamily member 6 (Homo sapiens) (UniProt P25445)
The experiment can be described thus: LTEA_HepaRG_FAS: Life Technologies and Expression Analysis (LTEA) Assay for Fas cell surface death receptor (FAS) using HepaRG (AID 2283447; active means hit-call score of the fitted dose curve at least 0.9, where 1 is the maximum; inactive means score below 0.9). Particulars: mRNA level, 48 h; actives raise or lower the signal. In outline:
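Differentiated human HepaRG cells, pre-cultured 48 h, were exposed in duplicate for 48 h to 8-point half-log concentrations (top 100 uM, 0.5% DMSO) in serum-free induction medium; FAS mRNA measured by qRT-PCR, normalized to ACTB/GAPDH/POLR2A, bidirectional fit versus DMSO.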

Read-out in experiment [8]: Cyclin D2 (CCND2), CCND2 (gene 894)
The experiment can be described thus: LTEA_HepaRG_CCND2: Life Technologies and Expression Analysis (LTEA) Assay for Cyclin D2 (CCND2) using HepaRG (AID 2283449; active means hit-call score of the fitted dose curve at least 0.9, where 1 is the maximum; inactive means score below 0.9;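 further: CCND2 transcript measured by TaqMan qRT-PCR and normalised to three housekeeping genes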). The conditions noted are these: mRNA level, 48 h; actives raise or lower the signal. The procedure, abridged: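 In this HepaRG study, an eight-point concentration series (max 100 uM, 0.5% DMSO) is applied for 48 h. CCND2 mRNA change is derived by qRT-PCR normalised to ACTB, GAPDH and POLR2A.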

Read-out in experiment [9]: Cyclin Dependent Kinase Inhibitor 1A (CDKN1A), CDKN1A (gene 1026)
Description: LTEA_HepaRG_CDKN1A: Life Technologies and Expression Analysis (LTEA) Assay for Cyclin Dependent Kinase Inhibitor 1A (CDKN1A) using HepaRG (AID 2283450; active means hit-call score of the fitted dose curve at least 0.9, where 1 is the maximum; inactive means score below 0.9). The conditions noted are these: mRNA level, 48 h; actives raise or lower the signal. The procedure, abridged: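 Cryopreserved HepaRG cells were plated and cultured 48 h, then switched to serum-free induction medium. Chemicals (eight half-log concentrations, top 100 uM, 0.5% DMSO) were applied for 48 h. Lysates underwent qRT-PCR for CDKN1A with housekeeping normalization.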

Experiment [10] is described as follows: CEETOX_H295R_11DCORT: CeeTox H295R High-throughput Steroidogenesis Assay for 11-Deoxycortisol (11DCORT) (AID 2283432; active means hit-call score of the fitted dose curve at least 0.9, where 1 is the maximum; inactive means score below 0.9;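 further: human adrenal H295R cells prestimulated with 10 µM forskolin for 48 h; 11-deoxycortisol secreted into the medium measured by LC-MS/MS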). Particulars: actives raise or lower the signal. In outline: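 H295R cells prestimulated 48 h with 10 uM forskolin, then exposed 48 h to chemical in 0.1% DMSO. 11-Deoxycortisol in medium quantified by HPLC-MS/MS after MTBE extraction; bidirectional fit versus DMSO. MTT viability read in same wells.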

Experiment [11] is described as follows: CEETOX_H295R_OHPREG: CeeTox H295R High-throughput Steroidogenesis Assay for OH-Pregnenolone (OHPREG) (AID 2283434; active means hit-call score of the fitted dose curve at least 0.9, where 1 is the maximum; inactive means score below 0.9). The conditions noted are these: actives raise or lower the signal. In outline:
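Readout: HPLC-MS/MS of 17alpha-hydroxypregnenolone in medium after 48 h chemical exposure of H295R cells pretreated with forskolin. Values fitted bidirectionally relative to DMSO; chemicals reducing viability to 20–70% were retested after 10-fold dilution.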

Experiment [12] can be described thus: CEETOX_H295R_OHPROG: CeeTox H295R High-throughput Steroidogenesis Assay for OH-Progesterone (OHPROG) (AID 2283435; active means hit-call score of the fitted dose curve at least 0.9, where 1 is the maximum; inactive means score below 0.9;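 further: human adrenal H295R cells primed 48 h with 10 µM forskolin; 17alpha-hydroxyprogesterone secreted into medium measured by HPLC-MS/MS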). The conditions noted are these: actives raise or lower the signal. In outline:
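Steps: seed H295R cells and adhere overnight; stimulate with 10 uM forskolin for 48 h; replace with chemical-containing medium (0.1% DMSO) for 48 h; extract medium with MTBE; quantify 17alpha-hydroxyprogesterone by reverse-phase C18 HPLC-MS/MS against a 7-point curve.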

Experiment [13] is described as follows: CEETOX_H295R_CORTIC: CeeTox H295R High-throughput Steroidogenesis Assay for Corticosterone (CORTIC) (AID 2283437; active means hit-call score of the fitted dose curve at least 0.9, where 1 is the maximum; inactive means score below 0.9;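 further: corticosterone secreted into medium quantified by mass spectrometry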;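 on AC50: human H295R adrenal cells prestimulated with forskolin before chemical exposure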). Particulars: actives raise or lower the signal. The procedure, abridged: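 Steps: seed H295R, adhere overnight; 10 uM forskolin 48 h; replace with chemical (0.1% DMSO) 48 h; extract medium with MTBE; quantify corticosterone by HPLC-MS/MS; score bidirectionally vs DMSO.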

Experiment [14] in a line: CEETOX_H295R_CORTISOL: CeeTox H295R High-throughput Steroidogenesis Assay for Cortisol (AID 2283438; active means hit-call score of the fitted dose curve at least 0.9, where 1 is the maximum; inactive means score below 0.9). The conditions noted are these: actives raise or lower the signal. In outline:
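Cortisol synthesis by H295R cells is measured 48 h after chemical dosing, following a 48 h stimulation with 10 uM forskolin. Hormone is extracted and quantified by HPLC-MS/MS, and activity is fitted bidirectionally against the DMSO control.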

A short description of experiment [15]: CEETOX_H295R_DOC: CeeTox H295R High-throughput Steroidogenesis Assay for DOC (AID 2283439; active means hit-call score of the fitted dose curve at least 0.9, where 1 is the maximum; inactive means score below 0.9). The conditions noted are these: actives raise or lower the signal. The procedure, abridged: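 Steps: seed H295R, adhere overnight; 10 uM forskolin 48 h; replace with chemical medium (0.1% DMSO) 48 h; collect medium, MTBE extraction, HPLC-MS/MS for DOC. Viability then checked by MTT; cytotoxic chemicals diluted until viability ≥70%.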

A short description of experiment [16]: CEETOX_H295R_ESTRADIOL: CeeTox H295R High-throughput Steroidogenesis Assay for Estradiol (AID 2283440; active means hit-call score of the fitted dose curve at least 0.9, where 1 is the maximum; inactive means score below 0.9;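 further: estradiol secreted into medium quantified by LC-MS/MS after dansyl derivatisation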). The conditions noted are these: actives raise or lower the signal. In outline:
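Following OECD 456 with minor changes, H295R cells received 10 uM forskolin for 48 h and then test chemical for 48 h. Hormone output was read by HPLC-MS/MS, with cytotoxic concentrations diluted until MTT viability reached ≥70%.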

The nature of experiment [17]: CEETOX_H295R_ESTRONE: CeeTox H295R High-throughput Steroidogenesis Assay for Estrone (AID 2283441; active means hit-call score of the fitted dose curve at least 0.9, where 1 is the maximum; inactive means score below 0.9). The conditions noted are these: actives raise or lower the signal. In outline:
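Estrone secreted into medium quantified by LC-MS/MS after dansyl chloride derivatization, following 48 h chemical exposure (0.1% DMSO final) of forskolin-prestimulated (10 uM, 48 h) H295R cells; gain or loss fitted against DMSO; MTT viability in same wells.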

The nature of experiment [18]: CEETOX_H295R_PROG: CeeTox H295R High-throughput Steroidogenesis Assay for Progesterone (PROG) (AID 2283442; active means hit-call score of the fitted dose curve at least 0.9, where 1 is the maximum; inactive means score below 0.9;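 further: human H295R adrenal cells primed with 10 µM forskolin before dosing; progesterone secreted into medium by H295R cells measured by HPLC-MS/MS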). Particulars: actives raise or lower the signal. The procedure, abridged:
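Adrenal H295R line, forskolin-stimulated (10 uM, 48 h) before dosing. 48 h exposure, 0.1% DMSO vehicle. Secreted progesterone by reverse-phase HPLC with ESI+ MS/MS quantification; DMSO-normalised bidirectional curve fit.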

Read-out in experiment [19]: Fatty acid synthase (Homo sapiens) (UniProt P49327)
The experiment can be described thus: LTEA_HepaRG_FASN: Life Technologies and Expression Analysis (LTEA) Assay for Fatty Acid Synthase (FASN) using HepaRG (AID 2283448; active means hit-call score of the fitted dose curve at least 0.9, where 1 is the maximum; inactive means score below 0.9). The conditions noted are these: mRNA level, 48 h; actives raise or lower the signal. The procedure, abridged:
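Cells were plated, cultured 48 h, switched to serum-free induction medium, then dosed in duplicate (max 100 uM, half-log dilutions, 0.5% DMSO) for 48 h. RNA was then isolated and FASN quantified by qRT-PCR.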

Chain of Retinoic acid receptor RXR-alpha (Homo sapiens) (P19793 whole entry, looked up): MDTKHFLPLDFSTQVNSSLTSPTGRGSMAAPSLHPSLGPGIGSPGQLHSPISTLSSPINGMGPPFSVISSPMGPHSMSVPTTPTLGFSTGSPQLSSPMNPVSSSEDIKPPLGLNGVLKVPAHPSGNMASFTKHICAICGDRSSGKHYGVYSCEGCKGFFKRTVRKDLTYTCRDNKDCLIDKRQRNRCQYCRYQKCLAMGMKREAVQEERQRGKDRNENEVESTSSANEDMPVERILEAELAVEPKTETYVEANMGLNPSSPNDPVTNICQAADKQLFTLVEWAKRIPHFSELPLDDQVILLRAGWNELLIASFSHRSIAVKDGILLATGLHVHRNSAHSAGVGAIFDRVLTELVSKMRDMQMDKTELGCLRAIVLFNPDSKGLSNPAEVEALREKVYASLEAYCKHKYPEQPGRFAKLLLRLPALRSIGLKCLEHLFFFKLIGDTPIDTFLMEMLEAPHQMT
Chain of Peroxisome proliferator-activated receptor gamma (Homo sapiens) (P37231 whole entry, looked up, the tested form may be a part): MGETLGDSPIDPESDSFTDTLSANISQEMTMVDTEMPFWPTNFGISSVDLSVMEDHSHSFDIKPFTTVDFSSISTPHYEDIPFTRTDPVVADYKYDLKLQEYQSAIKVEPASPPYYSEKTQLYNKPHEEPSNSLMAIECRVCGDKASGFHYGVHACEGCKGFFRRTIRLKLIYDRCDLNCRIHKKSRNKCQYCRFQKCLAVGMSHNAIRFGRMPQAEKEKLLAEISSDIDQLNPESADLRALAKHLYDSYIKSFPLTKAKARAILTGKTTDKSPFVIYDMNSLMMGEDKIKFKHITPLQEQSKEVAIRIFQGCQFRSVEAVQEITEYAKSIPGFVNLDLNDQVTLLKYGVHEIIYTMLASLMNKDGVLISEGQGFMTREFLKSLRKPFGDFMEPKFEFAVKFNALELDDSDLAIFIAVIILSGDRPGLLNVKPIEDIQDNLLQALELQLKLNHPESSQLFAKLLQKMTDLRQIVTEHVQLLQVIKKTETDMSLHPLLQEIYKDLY
Chain of Bile acid receptor (Homo sapiens) (Q96RI1 whole entry, looked up): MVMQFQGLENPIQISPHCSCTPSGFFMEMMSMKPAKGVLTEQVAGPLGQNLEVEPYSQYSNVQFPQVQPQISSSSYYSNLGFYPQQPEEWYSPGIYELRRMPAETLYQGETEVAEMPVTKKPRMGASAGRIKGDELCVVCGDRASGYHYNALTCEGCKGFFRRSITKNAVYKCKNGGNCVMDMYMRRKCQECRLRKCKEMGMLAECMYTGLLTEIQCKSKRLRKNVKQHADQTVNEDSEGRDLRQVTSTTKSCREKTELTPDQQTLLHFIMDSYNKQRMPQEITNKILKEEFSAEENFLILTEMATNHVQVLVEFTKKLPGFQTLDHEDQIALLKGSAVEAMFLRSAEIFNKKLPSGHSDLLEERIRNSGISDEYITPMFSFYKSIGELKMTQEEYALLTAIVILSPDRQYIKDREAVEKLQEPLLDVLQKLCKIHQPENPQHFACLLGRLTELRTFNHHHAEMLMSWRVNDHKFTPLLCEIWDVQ
Chain of Fatty acid synthase (Homo sapiens) (P49327 whole entry, looked up): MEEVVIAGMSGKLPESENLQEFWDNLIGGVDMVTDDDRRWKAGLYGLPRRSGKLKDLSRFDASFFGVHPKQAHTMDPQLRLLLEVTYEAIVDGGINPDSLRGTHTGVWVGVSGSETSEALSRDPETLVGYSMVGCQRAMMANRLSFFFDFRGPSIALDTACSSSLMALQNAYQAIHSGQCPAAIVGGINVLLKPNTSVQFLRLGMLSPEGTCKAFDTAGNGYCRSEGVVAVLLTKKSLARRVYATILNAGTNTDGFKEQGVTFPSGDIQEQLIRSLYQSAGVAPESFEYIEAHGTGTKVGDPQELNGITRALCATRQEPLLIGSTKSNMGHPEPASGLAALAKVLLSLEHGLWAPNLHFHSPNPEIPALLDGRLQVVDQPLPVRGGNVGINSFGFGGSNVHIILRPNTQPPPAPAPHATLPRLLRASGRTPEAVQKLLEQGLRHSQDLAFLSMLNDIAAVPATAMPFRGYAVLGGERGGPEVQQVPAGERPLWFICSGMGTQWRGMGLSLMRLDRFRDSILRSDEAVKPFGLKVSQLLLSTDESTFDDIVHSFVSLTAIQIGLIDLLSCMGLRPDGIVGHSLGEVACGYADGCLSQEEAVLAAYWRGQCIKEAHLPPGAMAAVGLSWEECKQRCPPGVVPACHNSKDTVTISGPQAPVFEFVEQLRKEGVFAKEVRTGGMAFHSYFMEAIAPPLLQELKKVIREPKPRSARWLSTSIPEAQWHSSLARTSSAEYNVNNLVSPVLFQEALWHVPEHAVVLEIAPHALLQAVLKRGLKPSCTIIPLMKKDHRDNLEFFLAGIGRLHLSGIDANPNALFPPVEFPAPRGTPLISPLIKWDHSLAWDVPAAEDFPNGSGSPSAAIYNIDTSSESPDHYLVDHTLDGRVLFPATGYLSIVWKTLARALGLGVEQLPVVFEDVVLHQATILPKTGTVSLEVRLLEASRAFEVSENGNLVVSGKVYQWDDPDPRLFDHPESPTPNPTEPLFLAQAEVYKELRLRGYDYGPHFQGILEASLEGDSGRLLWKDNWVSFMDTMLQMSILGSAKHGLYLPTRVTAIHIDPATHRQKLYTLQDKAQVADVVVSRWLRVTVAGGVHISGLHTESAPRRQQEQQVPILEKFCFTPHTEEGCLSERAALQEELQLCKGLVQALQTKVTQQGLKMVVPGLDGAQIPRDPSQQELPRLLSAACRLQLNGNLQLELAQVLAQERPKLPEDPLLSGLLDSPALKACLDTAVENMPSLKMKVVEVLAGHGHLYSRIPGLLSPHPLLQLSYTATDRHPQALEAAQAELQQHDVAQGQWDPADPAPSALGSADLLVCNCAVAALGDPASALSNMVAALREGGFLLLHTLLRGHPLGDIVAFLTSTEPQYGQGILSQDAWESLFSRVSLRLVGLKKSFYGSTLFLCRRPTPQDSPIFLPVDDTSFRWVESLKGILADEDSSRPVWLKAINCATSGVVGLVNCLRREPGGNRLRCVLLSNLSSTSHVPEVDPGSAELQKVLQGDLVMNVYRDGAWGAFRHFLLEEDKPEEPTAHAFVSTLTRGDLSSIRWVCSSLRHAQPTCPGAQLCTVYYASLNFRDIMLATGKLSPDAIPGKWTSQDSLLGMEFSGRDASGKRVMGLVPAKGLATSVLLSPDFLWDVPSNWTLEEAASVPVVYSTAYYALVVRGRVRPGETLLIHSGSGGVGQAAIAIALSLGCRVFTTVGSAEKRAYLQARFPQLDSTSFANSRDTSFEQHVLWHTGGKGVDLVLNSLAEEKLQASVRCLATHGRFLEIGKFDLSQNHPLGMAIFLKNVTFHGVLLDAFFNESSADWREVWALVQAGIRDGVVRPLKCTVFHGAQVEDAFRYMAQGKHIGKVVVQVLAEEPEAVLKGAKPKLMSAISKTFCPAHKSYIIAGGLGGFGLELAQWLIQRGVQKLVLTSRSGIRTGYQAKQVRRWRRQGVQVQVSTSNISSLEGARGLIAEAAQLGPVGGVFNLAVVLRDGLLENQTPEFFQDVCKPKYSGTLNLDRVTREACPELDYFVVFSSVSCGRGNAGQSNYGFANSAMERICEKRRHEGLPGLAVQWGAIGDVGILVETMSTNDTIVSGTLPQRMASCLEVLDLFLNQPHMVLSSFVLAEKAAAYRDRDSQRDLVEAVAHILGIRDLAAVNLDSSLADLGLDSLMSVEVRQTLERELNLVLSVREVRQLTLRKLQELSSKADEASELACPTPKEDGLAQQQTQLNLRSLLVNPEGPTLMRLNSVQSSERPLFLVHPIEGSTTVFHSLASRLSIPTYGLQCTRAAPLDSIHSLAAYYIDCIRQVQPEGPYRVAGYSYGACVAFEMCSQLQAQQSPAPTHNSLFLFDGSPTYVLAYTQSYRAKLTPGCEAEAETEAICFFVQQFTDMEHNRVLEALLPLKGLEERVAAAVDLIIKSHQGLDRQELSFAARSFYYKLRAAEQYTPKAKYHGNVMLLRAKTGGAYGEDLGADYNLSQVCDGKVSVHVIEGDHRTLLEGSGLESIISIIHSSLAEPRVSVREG

With `Cc1cc(C)c(O)c(C)c1`, the compound was classed as inactive in experiment [1], in [2], in experiment [3], in experiment [4], in experiment [5] and in [6]. Also, the result in experiment [7], in experiment [8] and in experiment [9] was inactive.
For orientation: AC50 means the concentration giving half of the maximal activity seen. With `COc1ccc([N+](=O)[O-])cc1N`, the compound was classed as inactive in [1], in [2], in experiment [3], in [4], in [5] and in experiment [6]. In addition, the compound was called inactive in experiment [11], in experiment [16], in experiment [17], in [7], in [8] and in [9]. Besides, the AC50 in experiment [10] was 50 µM (active); in experiment [12] it was 6.07 µM (active); in experiment [13] it was 8.72 µM (active); in [14], 44.6 µM (active); in experiment [15] it was 10.6 µM (active); in experiment [18], 14.2 µM (active).
For `CC#C[C@]1(O)CC[C@H]2[C@@H]3CCC4=CC(=O)CCC4=C3[C@@H](c3ccc(N(C)C)cc3)C[C@@]21C`, the AC50 in experiment [1] was 4.33 µM (active); in experiment [2], 5.36 µM (active); in experiment [3], 0.437 µM (active); in experiment [4], 0.416 µM (active); in [12], 0.218 µM (active); in [18] it was 3.9 µM (active). Besides, the AC50 was 22 µM (active) in [7] and 39.2 µM (active) in [9]. Further, the call in experiment [1], in experiment [2], in experiment [3], in [4], in experiment [5] and in experiment [6] was inactive. Further, the result in experiment [11], in [16], in [17] and in [8] was inactive.
In the case of `CCCOC(=O)c1ccc(O)cc1`, the outcome in experiment [1], in [3], in experiment [4], in [5], in [6] and in [13] was inactive. The compound was classed as inactive in experiment [16], in experiment [17], in experiment [7], in experiment [8] and in experiment [9]. Further, the AC50 in experiment [2] was 58.5 µM (active); in [10], 35.4 µM (active); in experiment [11] it was 24.4 µM (active); in experiment [12], 7.73 µM (active); in experiment [14], 79.4 µM (active); in experiment [15], 26.8 µM (active). Moreover, in [18], the AC50 was 5.71 µM (active).
For `CCCCOCCO`, the result in [1], in experiment [2], in experiment [3], in experiment [4], in experiment [5] and in experiment [6] was inactive. In addition, the result in [7], in experiment [19], in [8] and in [9] was inactive.
As to `CCCCCCC(=O)O`, the call in experiment [1], in experiment [2], in experiment [3], in experiment [4], in experiment [7] and in [8] was inactive. Besides, the compound was called inactive in experiment [9].
